Results on 96 molecules are retold here after PubChem BioAssay AID868 (SRMLSC, 2007).

In all, about 190,000 compounds went through this assay and about 3,500 (1.8%) were called active. This excerpt belongs to a sample that is enriched for actives. Unmarked numbers belong to inactive results.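 The calls were made as follows: active = inhibition above a set limit, 3 SD over mean compound inhibition (cut at about 8.4% in these data); inactive = the rest.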

This experiment in a line: RAM signaling blockers in budding yeast – dse1pr::URA3 reporter, 5-FOA selection, primary screen (AID 868).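 Also: 0% = DMSO-only wells with no growth and 100% = 10 µM 1-NA-PP1 full growth; inhibition rescues growth on 5-FOA so higher OD means more RAM inhibition.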 The conditions noted are these: S. cerevisiae dse1pr::URA3 reporter, 5-FOA growth OD615, 2 d; at 50 µM; hits give high values; analog-sensitive cbk1-as2 kinase mutant strain.
`Cc1ccc(NC(=O)c2cccnc2C(=O)Nc2ccc(C)cc2)cc1`: the inhibition was 2.98%.
On to `CNS(=O)(=O)c1ccc(NC(=O)C2CC(=O)N(c3ccc(Cl)cc3)C2)cc1` (stereo unspecified), for which the inhibition is 4.28%.
Under `Cn1c(=O)c2cc(S(=O)(=O)NCCC(=O)Nc3ccc(F)cc3F)ccc2n(C)c1=O` stands 2.64%; under `O=C(NCCc1ccc(F)cc1)c1n[nH]c2ccccc12`, -0.97%; under `O=C(CC1C(=O)NCCN1Cc1ccc(-c2ccccc2)cc1)NCc1ccncc1` (stereo unspecified), -0.27%.
On to `O=C(NC(=S)Nc1ccc(S(=O)(=O)Nc2ncccn2)cc1)c1cccc(Br)c1`, for which the inhibition is 6.97%.
The same measure for `COc1cccc(CC2(CO)CCCN(CC3=Cc4cc(OC)ccc4OC3)C2)c1` (stereo unspecified): 0.13%.
The same measure for `CC(=O)c1cc(-c2ccccc2)n(CCC(=O)NC2CCCCCC2)c1C`: 8.76% (active).
The same measure for `C/C=N/NC(=O)CCCC(=O)N/N=C/C`: 0.88%; for `COc1cccc(-n2c(=S)sc3c(=O)n(-c4ccccc4OC)c(SCC4OCCO4)nc32)c1`: 7.01%.
Take `CCn1c(SCC(=O)N/N=C/C=C/c2ccccc2[N+](=O)[O-])nnc1-c1ccccc1`: the inhibition is 0.99%.
In the case of `CC(=O)NC1(c2ccc(F)cc2)CCN(C(=O)c2c(F)cccc2F)CC1`, the inhibition was -0.25%.
As for `Cc1cc2ccccc2n1CCNC(=O)COc1ccc2ccccc2c1`, the inhibition is 11.6% (active).
The same measure for `CCC(C(=O)OCC(=O)Nc1ccc(C(=O)Nc2ccc(OC)cc2)cc1)c1ccccc1` (stereo unspecified): 4.72%; for `CSc1nc2c(c(=O)[nH]1)C(c1cccc(Cl)c1Cl)CC(=O)N2` (stereo unspecified): 5.93%; for `Cc1c(CN2CCC(C)CC2)c(=O)n(-c2ccccc2)n1C`: 0.66%.
In the case of `COc1ccc(-c2noc(-c3cccc(OC)c3OC)n2)cc1OC`, the inhibition is 8.94% (active).
The same measure for `Cc1ccc(S(=O)(=O)NC(C)C(=O)Nc2ccccc2C(=O)N2CCCC2)cc1` (stereo unspecified): 0.67%.
`Nc1nnc(SCC(=O)Nc2ccc3nc(SCC(=O)Nc4ccccc4)sc3c2)s1`: the inhibition was 9.31% (active).
On to `COc1ccccc1-n1c(=S)[nH]c2c(sc(=S)n2-c2ccc(C)cc2C)c1=O`, for which the inhibition was 9.12% (active).
On to `CCC(CC)C(=O)Nc1ccc(S(=O)(=O)Nc2nccs2)cc1`, for which the inhibition is 1.58%.
The same measure for `COc1ccccc1CNC(=O)CCCn1c(=O)c2ccccc2n(CC(=O)NC2CCCC2)c1=O`: 1.5%; for `COCCNC(=O)C(OC(=O)c1cccs1)c1ccc(F)cc1` (stereo unspecified): 0.51%; for `Cc1nn(-c2ccccc2)c(Cl)c1C(=O)Nc1ccccc1`: 6.51%.
Turning to `COC(=O)Nc1sc2nc(C)cc(C)c2c1-n1cccc1`, the inhibition is 0.22%.
With `COC(=O)C1=C(C(=O)OC)C(c2cc([N+](=O)[O-])ccc2O)c2sc(=O)[nH]c2S1` (stereo unspecified), the inhibition was -0.84%.
On to `O=C(N/N=C\c1ccc(-c2ccc(Cl)c(Cl)c2)o1)C(=O)N1CCCC1`, for which the inhibition is 8.47% (active).
The same measure for `O=C(c1nnc(-c2ccc(Cl)cc2)o1)C1CCCC1`: 2.68%.
With `O=C(CN1C(=O)CC(c2ccccc2)=Nc2ccccc21)NC1CCCCC1`, the inhibition is 0.45%.
In the case of `S=C(NCc1ccc(Cl)cc1)NC12CC3CC(CC(C3)C1)C2`, the inhibition is 5.19%.
Under `COc1cc(NC(=O)N2CCOCC2)cc(OC)c1` stands 0.39%; under `Cc1cc(C)c(C2C3=C(Nc4c2c(C)nn4-c2ccccn2)c2ccccc2C3=O)c(C)c1` (stereo unspecified), 9.18% (active); under `COc1ccnc(Oc2ccccc2)n1`, 2.23%.
As for `O=C(O)c1ccc(NC(=O)c2cn(-c3ccccc3)nc2-c2ccc(Cl)cc2)cc1`, the inhibition was 6.63%.
Under `C=CCn1c(CCc2ccc(OC(C)C)cc2)n[nH]c1=S` stands -0.6%; under `CC(C)C(=O)Nc1oc(-c2ccccc2)cc1C#N`, 1.62%; under `COc1ccc(C2CC(c3cccs3)=NN2c2ccc(F)cc2)cc1OC` (stereo unspecified), 2.78%.
Under `Cn1c2ccccc2c(=O)c2c(O)cccc21` stands 11.3% (active); under `CCOc1ccc(Cn2c(SCCCCC#N)nc3c2c(=O)n(C)c(=O)n3C)cc1OCC`, 1.06%.
Under `CCCCN(C(=O)c1ccc(OC(F)(F)F)cc1)c1c(N)n(CCC)c(=O)[nH]c1=O` stands 1.93%; under `O=C(COC(=O)CNC(=O)c1ccccc1F)NCC(F)(F)F`, 3.2%.
In the case of `FC(F)(F)c1cccc(Cc2noc(CN3CCC(N4CCCCC4)CC3)n2)c1`, the inhibition was 0.6%.
As to `O=C(C1=C[C@H](c2ccc(C(F)(F)F)cc2)C[C@H](OCc2ccc(CO)cc2)O1)N1CCN(Cc2ccccc2)CC1`, the inhibition is 2.29%.
The same measure for `CC1CCN(C(=S)c2cccc([N+](=O)[O-])c2)CC1`: -0.74%; for `O=C(c1cccs1)n1nc(NCc2ccccc2)nc1NCc1ccccc1`: 11.2% (active); for `CCOC(=O)N1CCN(C(=O)c2cc3c(ccc4ccccc43)oc2=O)CC1`: 4.45%.
In the case of `COc1ccc(C(=O)OCC(=O)NCC2CCCCC2)cc1S(=O)(=O)N1CCCc2ccccc21`, the inhibition is 2.15%.
For the molecule `COc1cc(/C=C2/C(=O)ON=C2C)ccc1OCc1cccc(F)c1`, the inhibition is 1.59%.
On to `COc1ccc(CN(Cc2ccco2)S(=O)(=O)c2ccc(S(=O)(=O)N3CCCC3)cc2)cc1`, for which the inhibition was 9.77% (active).
Take `Cc1ccc2[nH]cc(CCNC(=O)c3ccc([N+](=O)[O-])cc3)c2c1`: the inhibition was -1.27%.
As for `Cc1noc(NS(=O)(=O)c2ccc(N/C=C/C(=O)c3ccccc3)cc2)c1C`, the inhibition was 11.4% (active).
Under `COc1cccc(/C=N/NC(=O)CNC(=O)c2ccc(S(=O)(=O)N3CCOCC3)cc2)c1OC` stands 1.56%.
`CCOC(=O)C1=C(C)N=C2c3ccccc3C(=O)C2C1c1ccc(Br)cc1` (stereo unspecified): the inhibition is 1.62%.
On to `Fc1ccccc1Cn1cnc(NC(=S)NCCc2ccccc2)n1`, for which the inhibition was 6.41%.
The same measure for `COc1ccc2c(c1)c(=O)c(C(=O)c1ccc(Cl)cc1)cn2CC(=O)Nc1ccc(F)cc1`: 3.22%; for `COc1ccc(C(=O)CSc2nnc(COc3ccccc3)n2Cc2ccco2)cc1`: 9.29% (active); for `Cc1ccc(SCC(=O)Nc2ccc3c(c2)OCCO3)cc1`: 0.6%.
For `COC(=O)c1ccc(NC(=S)Nc2cccc(C)n2)cc1`, the inhibition is 3.21%.
The same measure for `COc1cc(/C=C2/C(=O)ON=C2C)ccc1OCc1ccccc1F`: 11.4% (active).
`CCNC(=O)NC(=O)C(C)OC(=O)C1CCN(S(=O)(=O)c2ccccc2F)CC1` (stereo unspecified): the inhibition was -0.96%.
Under `O=C1/C(=C/c2ccc3c(c2)OCO3)CCC/C1=C\c1ccc2c(c1)OCO2` stands 11.6% (active); under `COc1ccc(C2CC(c3cccs3)=NN2C(=O)CSc2nnc(N)s2)cc1OC` (stereo unspecified), 1.88%; under `CCc1nnc(NC(=O)c2sc3nc(C)cc(COC)c3c2N)s1`, 1.25%.
The same measure for `CCc1ccc2nc3sc(C(=O)Nc4nnc(CC)s4)c(N)c3cc2c1`: 8.98% (active); for `Cc1ccc(N(C(=O)C(F)(F)F)C(C(=O)NC2CCCCC2)c2ccncc2)cc1C` (stereo unspecified): 4.82%.
The same measure for `CC(NC(=S)NC1CCCCC1)C(c1ccccc1)N1CCOCC1` (stereo unspecified): 0.28%; for `CCn1cc(C(=O)N/N=C(/C)c2ccc(F)cc2)c(=O)c2cc(F)c(N3CCCC3)cc21`: 0.79%; for `Cc1ccc(C(=O)c2c(NC(=O)c3ccncc3)sc3c2CCCC3)cc1`: 1.55%.
Regarding `Cc1ccc(OC(=O)c2cc3ccccc3o2)cc1`, the inhibition was 0.41%.
With `O=C(Nn1cnc2ccccc2c1=O)c1ccccc1`, the inhibition is 1.22%.
In the case of `CCSc1nc(C)nc2c1oc1ccccc12`, the inhibition is 3.79%.
The same measure for `CC(=O)c1ccc(NC(=S)NC(=O)CC(C)C)cc1`: 0.87%; for `CC(=O)Nc1ccccc1NC(=O)c1cc(C)cc(C)c1`: 1.49%.
Under `Cc1cccc(OCCNC(=O)CSc2ccc(C(F)(F)F)cc2[N+](=O)[O-])c1` stands 3.14%; under `O=C(CSc1ccc(-c2ccccc2)nn1)NCC1CCCO1` (stereo unspecified), 2.21%; under `CC1CCN(C2=NC(=O)/C(=C/c3cn[nH]c3-c3ccccc3)S2)CC1`, 9.65% (active).
On to `COC(=O)c1ccc(NCC(=O)c2ccccc2)cc1`, for which the inhibition is 0.14%.
Regarding `O=c1c(Cl)c(NCc2ccc(F)cc2Cl)cnn1C12CC3CC(CC(C3)C1)C2`, the inhibition is 6.9%.
Under `COc1ccc(S(=O)(=O)Nc2cccnc2)c(Cl)c1Cl` stands 2.49%.
Under `CCc1c(C)sc(NC(=O)/C=C/c2ccc3c(c2)OCO3)c1C(=O)OC` stands 2.35%.
As to `O=C(CC(=O)N/N=C\c1ccc(F)cc1)NCCc1ccccc1`, the inhibition was 0.75%.
Consider `N/C(=N\OC(=O)CCCC(=O)O)c1ncc(C(F)(F)F)cc1Cl`, for which the inhibition is 1.61%.
The same measure for `COc1ccc(OCc2cccc(C(=O)N3CCCC3)c2)cc1`: -0.11%; for `S=c1ccc2ccccc2[nH]1`: -0.88%; for `COc1ccc(C(=O)C[n+]2ccc(C)cc2)cc1`: 0.48%.
For the molecule `CCOC(=O)N1CCN(C(=O)c2cc3c(-c4ccc(Cl)cc4)nn(C)c3s2)CC1`, the inhibition was -0.35%.
Under `Cc1ccc(NC(=O)Cn2cccc2C2=NC(c3ccccc3)CO2)c(C)c1` (stereo unspecified) stands 0.92%.
In the case of `COCCN(CC(=O)Nc1ccccc1C)S(=O)(=O)c1ccc(S(=O)(=O)N2CCCC2)cc1`, the inhibition is 9.62% (active).
Consider `CN(CCc1cnn(C)c1)Cc1cn(C)nc1-c1ccccc1F`, for which the inhibition is 0.12%.
Under `CCOC(=O)Cc1ncccc1C(=O)Nc1ccc(OC(F)(F)F)cc1` stands -0.27%; under `COc1cc(/C=N/O)cc(Br)c1OCc1cccc(Cl)c1`, 9.47% (active); under `COc1ccccc1NC(=O)CSc1nc2sc(C)c(C)c2c(=O)n1Cc1ccco1`, 4.61%.
The same measure for `CCCSc1nc2c(c(=O)n(C)c(=O)n2C)n1Cc1ccc(C)cc1`: 8.43% (active); for `COc1ccc(CCNc2cc(C)nc3c(-c4ccc(Cl)cc4)c(C)nn23)cc1OC`: -0.42%.
Under `CCC1CCCCN1CCCNC(=O)c1cc2c(Cl)nc3ccccc3c2s1` (stereo unspecified) stands 1.99%; under `COc1ccc(C2C(C(C)=O)=C(O)C(=O)N2CCc2c[nH]c3ccccc23)cc1` (stereo unspecified), 3.37%.
